Laboratory results published in the supplement of paper PMC11732987, “Enantioselective OTUD7B fragment discovery through chemoproteomics screening and high-throughput optimisation” (Communications Chemistry, 2025).

Columns and labels:
Assay in all cases: log2 ratio of Biotin-Ahx-Ub-VS probe labelling (fragment/DMSO); higher = less target engagement (more negative = stronger competition), active = hit call of the paper (q ≤ 0.05, log2 ratio ≤ -1)
Conditions in all cases: compound concentration: 200 uM; treatment time: 3 h
USP42 = target: T1, USP42 (UniProt Q9H9J4)
T1 sequence (whole entry): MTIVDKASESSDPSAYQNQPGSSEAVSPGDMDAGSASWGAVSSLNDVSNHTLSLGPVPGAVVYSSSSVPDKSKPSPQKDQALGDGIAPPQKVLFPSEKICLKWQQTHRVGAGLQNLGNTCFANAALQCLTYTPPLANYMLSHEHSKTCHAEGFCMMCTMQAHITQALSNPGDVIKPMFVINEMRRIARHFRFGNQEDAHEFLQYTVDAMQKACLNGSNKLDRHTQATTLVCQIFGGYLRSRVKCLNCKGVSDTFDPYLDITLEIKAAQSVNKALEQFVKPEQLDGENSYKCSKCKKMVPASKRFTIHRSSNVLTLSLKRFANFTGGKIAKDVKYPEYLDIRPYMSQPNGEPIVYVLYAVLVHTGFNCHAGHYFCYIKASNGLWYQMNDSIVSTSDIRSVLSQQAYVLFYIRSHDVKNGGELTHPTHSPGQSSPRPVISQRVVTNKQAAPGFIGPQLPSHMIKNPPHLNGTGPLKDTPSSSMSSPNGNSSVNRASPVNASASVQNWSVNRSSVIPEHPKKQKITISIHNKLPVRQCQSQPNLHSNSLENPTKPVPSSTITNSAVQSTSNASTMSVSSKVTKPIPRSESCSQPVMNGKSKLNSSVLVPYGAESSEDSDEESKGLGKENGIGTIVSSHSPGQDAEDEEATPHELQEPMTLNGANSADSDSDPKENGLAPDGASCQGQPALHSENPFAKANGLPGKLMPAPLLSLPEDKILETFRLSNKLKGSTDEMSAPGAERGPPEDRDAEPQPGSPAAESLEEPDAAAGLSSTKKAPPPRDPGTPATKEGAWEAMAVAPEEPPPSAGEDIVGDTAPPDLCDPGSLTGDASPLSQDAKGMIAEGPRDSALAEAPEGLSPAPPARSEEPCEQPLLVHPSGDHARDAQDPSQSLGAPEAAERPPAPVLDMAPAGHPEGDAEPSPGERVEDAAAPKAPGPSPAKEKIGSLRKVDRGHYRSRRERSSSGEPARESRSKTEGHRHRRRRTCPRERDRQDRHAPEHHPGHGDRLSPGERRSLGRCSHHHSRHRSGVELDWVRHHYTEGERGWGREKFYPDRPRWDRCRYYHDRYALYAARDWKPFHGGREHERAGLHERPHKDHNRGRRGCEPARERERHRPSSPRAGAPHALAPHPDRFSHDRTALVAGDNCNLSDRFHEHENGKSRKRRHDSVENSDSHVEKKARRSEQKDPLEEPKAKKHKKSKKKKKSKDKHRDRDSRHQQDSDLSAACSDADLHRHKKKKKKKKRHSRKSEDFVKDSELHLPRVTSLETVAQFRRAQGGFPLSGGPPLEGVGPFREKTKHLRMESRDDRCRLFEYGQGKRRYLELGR
Outline: (§1)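 Each value is an average log2 ratio of fragment to vehicle, tested by unpaired t-test. The underlying Spectronaut label-free quantities were global-median-normalised, and only proteins with ≥2 unique peptides were included. Triplicate HEK293T lysate samples (495 µg) were exposed to fragment at 200 µM or vehicle for 3 h, then to Biotin-Ahx-Ub-VS at 0.5 µM final for 1 h, before NeutrAvidin enrichment of labelled DUBs, LysC and trypsin digestion, and diaPASEF LC-MS/MS.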

USP46 = USP46 (UniProt P62068)
Chain of USP46 (P62068 whole entry): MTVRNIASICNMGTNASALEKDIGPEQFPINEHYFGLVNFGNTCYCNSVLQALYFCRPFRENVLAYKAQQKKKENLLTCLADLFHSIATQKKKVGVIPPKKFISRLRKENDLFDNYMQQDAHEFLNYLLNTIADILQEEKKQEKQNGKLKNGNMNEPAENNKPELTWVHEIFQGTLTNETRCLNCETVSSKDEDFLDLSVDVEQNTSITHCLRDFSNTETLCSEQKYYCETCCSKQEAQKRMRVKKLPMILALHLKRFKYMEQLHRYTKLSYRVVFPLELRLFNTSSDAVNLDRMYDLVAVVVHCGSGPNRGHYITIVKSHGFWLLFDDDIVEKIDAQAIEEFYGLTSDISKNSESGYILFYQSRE
Outline: as §1

USP47 = target: T2, USP47 (UniProt Q96K76)
T2 sequence (whole entry): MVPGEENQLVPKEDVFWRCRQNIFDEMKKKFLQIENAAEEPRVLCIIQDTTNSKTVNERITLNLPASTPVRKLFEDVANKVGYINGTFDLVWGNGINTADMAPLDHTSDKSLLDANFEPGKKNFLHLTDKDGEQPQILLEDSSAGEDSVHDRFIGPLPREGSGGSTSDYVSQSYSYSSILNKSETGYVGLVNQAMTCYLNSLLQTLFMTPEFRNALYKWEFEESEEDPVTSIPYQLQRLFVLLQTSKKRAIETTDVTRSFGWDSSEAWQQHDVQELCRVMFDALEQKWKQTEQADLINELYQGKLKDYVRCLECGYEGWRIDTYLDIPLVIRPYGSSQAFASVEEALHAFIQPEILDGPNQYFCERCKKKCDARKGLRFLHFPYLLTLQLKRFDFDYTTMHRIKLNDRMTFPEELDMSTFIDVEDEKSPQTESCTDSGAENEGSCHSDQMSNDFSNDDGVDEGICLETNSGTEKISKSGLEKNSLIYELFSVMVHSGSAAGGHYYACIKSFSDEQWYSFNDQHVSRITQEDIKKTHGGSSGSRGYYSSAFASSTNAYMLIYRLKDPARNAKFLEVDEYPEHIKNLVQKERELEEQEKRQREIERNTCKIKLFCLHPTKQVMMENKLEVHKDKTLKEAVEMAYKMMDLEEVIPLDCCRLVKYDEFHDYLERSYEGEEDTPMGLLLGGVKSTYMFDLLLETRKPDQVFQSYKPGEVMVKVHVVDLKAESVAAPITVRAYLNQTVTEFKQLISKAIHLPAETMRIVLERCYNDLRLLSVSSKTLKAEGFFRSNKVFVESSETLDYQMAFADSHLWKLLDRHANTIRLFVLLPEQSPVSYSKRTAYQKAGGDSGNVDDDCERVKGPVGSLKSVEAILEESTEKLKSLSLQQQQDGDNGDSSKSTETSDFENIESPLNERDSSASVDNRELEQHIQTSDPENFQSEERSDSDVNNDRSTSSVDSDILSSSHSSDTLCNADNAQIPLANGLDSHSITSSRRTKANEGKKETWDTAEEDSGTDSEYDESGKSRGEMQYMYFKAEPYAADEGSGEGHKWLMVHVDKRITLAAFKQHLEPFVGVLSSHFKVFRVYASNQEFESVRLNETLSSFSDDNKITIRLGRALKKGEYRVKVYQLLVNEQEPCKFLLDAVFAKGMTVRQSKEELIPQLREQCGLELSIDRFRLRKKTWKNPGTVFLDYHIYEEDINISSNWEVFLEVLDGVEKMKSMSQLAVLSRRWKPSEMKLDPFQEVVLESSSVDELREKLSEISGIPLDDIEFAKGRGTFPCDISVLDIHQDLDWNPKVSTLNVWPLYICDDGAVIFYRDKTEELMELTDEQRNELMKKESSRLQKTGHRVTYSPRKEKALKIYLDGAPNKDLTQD
Outline: as §1

USP48 = target: T3, USP48 (UniProt Q86UV5)
T3 sequence (whole entry): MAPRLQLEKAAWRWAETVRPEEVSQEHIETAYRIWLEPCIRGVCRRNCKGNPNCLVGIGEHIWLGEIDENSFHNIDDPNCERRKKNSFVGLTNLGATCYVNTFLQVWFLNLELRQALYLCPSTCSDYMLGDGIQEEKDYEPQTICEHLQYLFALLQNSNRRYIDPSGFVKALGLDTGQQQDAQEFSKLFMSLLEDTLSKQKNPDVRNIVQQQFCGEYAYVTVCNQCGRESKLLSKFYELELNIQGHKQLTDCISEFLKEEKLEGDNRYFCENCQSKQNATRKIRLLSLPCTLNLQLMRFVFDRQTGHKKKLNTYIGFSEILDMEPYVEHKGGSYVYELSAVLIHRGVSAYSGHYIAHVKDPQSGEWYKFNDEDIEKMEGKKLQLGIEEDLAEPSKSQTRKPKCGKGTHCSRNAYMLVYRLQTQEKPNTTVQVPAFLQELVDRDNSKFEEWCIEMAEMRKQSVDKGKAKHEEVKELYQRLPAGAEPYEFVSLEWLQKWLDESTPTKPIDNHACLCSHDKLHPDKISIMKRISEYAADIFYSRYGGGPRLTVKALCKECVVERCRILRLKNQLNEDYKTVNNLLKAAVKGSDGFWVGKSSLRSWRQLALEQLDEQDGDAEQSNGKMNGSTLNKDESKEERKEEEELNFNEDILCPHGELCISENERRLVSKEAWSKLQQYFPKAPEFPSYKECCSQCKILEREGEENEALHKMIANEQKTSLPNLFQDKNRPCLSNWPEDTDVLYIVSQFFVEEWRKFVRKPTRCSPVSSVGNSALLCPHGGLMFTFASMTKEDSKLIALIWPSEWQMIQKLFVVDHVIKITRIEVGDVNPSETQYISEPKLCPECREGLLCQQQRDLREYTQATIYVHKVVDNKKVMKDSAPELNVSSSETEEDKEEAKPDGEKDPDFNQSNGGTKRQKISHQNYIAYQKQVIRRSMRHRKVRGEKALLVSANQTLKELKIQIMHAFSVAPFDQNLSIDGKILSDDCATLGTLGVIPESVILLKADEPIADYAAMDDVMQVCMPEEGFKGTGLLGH
Outline: as §1

USP5 = target: T4, USP5 (UniProt P45974)
T4 sequence (whole entry): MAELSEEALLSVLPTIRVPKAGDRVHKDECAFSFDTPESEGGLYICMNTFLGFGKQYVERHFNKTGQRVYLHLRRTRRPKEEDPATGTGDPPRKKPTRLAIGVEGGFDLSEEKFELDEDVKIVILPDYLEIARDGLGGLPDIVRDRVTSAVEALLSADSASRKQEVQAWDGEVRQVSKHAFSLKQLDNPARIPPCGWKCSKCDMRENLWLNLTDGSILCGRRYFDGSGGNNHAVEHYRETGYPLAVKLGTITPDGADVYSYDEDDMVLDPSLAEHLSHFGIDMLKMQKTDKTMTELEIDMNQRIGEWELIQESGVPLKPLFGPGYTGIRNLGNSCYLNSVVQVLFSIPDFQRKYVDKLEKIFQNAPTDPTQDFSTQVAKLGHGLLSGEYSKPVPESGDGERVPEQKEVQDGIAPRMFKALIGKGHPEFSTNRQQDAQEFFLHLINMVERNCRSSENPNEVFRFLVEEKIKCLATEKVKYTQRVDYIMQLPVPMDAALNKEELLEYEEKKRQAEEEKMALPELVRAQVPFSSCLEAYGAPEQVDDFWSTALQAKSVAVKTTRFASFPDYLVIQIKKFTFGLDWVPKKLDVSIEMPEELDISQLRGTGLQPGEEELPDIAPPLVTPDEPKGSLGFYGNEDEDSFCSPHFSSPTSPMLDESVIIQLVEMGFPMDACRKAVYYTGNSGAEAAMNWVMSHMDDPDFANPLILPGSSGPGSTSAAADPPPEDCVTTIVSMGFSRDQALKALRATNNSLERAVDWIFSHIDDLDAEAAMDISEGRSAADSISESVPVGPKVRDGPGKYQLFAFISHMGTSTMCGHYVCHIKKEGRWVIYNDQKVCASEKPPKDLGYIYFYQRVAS
Outline: as §1

USP54 = USP54 (UniProt Q70EL1)
Chain of USP54 (Q70EL1 whole entry): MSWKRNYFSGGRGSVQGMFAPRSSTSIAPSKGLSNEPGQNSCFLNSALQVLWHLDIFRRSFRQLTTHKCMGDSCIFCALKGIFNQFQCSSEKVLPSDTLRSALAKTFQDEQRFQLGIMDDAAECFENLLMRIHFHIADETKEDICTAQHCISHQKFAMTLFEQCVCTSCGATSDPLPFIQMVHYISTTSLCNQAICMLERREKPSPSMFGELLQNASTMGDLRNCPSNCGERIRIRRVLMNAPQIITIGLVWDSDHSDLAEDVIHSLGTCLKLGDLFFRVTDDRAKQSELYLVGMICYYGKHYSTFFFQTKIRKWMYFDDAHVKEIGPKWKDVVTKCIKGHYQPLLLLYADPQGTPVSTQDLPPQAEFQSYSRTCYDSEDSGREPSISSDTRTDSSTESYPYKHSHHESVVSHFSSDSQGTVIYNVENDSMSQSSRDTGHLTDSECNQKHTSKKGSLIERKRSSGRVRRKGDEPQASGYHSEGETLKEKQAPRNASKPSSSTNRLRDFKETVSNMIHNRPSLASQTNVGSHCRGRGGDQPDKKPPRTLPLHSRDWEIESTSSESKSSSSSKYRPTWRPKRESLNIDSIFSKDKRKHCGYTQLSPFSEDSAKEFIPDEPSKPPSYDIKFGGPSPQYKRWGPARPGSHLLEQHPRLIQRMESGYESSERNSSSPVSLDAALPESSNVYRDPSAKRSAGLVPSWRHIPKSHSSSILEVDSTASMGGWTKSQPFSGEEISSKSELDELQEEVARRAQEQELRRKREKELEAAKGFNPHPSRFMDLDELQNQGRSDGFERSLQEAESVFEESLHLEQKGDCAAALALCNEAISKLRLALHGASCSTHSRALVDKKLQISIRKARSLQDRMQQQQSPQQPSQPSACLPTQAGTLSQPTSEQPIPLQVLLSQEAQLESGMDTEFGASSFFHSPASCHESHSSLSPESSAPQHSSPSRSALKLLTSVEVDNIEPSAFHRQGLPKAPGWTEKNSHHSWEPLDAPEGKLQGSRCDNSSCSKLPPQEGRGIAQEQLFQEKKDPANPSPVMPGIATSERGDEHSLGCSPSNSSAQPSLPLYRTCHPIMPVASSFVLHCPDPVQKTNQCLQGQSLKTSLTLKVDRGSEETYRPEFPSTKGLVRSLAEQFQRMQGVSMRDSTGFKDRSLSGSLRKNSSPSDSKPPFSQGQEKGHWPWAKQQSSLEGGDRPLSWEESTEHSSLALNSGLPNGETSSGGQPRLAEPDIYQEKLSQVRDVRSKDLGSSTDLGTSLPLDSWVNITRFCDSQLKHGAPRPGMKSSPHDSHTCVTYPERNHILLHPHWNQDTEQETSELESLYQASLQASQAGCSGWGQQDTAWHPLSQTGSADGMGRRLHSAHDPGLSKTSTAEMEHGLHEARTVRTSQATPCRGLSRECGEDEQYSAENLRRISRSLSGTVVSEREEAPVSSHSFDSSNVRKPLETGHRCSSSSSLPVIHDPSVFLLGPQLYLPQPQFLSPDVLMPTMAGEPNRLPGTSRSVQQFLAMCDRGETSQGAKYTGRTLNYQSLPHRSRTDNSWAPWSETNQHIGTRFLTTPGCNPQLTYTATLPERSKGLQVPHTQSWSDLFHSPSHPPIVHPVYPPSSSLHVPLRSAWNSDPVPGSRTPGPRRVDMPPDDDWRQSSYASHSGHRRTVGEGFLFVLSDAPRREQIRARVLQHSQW
Outline: as §1

USP7 = USP7 (UniProt Q93009)
Outline: as §1

USP8 = target: T5, USP8 (UniProt P40818)
T5 sequence (whole entry): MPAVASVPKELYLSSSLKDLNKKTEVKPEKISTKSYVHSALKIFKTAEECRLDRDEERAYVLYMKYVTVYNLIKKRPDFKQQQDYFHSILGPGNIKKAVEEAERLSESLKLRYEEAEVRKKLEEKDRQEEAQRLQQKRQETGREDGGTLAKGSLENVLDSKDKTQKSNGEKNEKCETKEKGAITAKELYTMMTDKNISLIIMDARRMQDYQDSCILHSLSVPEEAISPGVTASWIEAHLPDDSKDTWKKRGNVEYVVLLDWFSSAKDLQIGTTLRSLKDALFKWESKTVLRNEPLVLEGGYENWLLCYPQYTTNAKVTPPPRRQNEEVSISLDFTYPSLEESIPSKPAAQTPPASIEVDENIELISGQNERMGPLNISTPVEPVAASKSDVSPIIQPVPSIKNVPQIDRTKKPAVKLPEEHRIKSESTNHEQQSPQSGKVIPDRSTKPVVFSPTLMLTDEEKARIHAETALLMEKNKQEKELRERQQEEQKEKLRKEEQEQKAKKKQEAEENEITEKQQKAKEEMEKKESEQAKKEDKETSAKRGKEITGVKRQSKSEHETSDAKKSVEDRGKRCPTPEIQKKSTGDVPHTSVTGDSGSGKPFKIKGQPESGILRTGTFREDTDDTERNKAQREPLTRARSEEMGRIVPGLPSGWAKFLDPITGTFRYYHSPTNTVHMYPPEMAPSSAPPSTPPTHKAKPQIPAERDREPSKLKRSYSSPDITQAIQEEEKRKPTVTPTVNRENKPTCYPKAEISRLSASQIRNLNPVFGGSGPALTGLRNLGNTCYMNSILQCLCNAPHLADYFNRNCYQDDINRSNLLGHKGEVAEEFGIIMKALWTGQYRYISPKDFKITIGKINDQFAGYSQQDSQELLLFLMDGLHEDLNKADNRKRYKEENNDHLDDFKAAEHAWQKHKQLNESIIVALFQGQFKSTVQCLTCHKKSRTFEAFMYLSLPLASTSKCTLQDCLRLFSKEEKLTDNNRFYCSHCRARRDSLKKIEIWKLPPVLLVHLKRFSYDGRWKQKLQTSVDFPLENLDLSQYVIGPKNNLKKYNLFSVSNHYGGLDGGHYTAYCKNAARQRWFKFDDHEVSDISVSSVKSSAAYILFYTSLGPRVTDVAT
Outline: as §1

USP9X = USP9X (UniProt Q93008)
Chain of USP9X (Q93008 whole entry): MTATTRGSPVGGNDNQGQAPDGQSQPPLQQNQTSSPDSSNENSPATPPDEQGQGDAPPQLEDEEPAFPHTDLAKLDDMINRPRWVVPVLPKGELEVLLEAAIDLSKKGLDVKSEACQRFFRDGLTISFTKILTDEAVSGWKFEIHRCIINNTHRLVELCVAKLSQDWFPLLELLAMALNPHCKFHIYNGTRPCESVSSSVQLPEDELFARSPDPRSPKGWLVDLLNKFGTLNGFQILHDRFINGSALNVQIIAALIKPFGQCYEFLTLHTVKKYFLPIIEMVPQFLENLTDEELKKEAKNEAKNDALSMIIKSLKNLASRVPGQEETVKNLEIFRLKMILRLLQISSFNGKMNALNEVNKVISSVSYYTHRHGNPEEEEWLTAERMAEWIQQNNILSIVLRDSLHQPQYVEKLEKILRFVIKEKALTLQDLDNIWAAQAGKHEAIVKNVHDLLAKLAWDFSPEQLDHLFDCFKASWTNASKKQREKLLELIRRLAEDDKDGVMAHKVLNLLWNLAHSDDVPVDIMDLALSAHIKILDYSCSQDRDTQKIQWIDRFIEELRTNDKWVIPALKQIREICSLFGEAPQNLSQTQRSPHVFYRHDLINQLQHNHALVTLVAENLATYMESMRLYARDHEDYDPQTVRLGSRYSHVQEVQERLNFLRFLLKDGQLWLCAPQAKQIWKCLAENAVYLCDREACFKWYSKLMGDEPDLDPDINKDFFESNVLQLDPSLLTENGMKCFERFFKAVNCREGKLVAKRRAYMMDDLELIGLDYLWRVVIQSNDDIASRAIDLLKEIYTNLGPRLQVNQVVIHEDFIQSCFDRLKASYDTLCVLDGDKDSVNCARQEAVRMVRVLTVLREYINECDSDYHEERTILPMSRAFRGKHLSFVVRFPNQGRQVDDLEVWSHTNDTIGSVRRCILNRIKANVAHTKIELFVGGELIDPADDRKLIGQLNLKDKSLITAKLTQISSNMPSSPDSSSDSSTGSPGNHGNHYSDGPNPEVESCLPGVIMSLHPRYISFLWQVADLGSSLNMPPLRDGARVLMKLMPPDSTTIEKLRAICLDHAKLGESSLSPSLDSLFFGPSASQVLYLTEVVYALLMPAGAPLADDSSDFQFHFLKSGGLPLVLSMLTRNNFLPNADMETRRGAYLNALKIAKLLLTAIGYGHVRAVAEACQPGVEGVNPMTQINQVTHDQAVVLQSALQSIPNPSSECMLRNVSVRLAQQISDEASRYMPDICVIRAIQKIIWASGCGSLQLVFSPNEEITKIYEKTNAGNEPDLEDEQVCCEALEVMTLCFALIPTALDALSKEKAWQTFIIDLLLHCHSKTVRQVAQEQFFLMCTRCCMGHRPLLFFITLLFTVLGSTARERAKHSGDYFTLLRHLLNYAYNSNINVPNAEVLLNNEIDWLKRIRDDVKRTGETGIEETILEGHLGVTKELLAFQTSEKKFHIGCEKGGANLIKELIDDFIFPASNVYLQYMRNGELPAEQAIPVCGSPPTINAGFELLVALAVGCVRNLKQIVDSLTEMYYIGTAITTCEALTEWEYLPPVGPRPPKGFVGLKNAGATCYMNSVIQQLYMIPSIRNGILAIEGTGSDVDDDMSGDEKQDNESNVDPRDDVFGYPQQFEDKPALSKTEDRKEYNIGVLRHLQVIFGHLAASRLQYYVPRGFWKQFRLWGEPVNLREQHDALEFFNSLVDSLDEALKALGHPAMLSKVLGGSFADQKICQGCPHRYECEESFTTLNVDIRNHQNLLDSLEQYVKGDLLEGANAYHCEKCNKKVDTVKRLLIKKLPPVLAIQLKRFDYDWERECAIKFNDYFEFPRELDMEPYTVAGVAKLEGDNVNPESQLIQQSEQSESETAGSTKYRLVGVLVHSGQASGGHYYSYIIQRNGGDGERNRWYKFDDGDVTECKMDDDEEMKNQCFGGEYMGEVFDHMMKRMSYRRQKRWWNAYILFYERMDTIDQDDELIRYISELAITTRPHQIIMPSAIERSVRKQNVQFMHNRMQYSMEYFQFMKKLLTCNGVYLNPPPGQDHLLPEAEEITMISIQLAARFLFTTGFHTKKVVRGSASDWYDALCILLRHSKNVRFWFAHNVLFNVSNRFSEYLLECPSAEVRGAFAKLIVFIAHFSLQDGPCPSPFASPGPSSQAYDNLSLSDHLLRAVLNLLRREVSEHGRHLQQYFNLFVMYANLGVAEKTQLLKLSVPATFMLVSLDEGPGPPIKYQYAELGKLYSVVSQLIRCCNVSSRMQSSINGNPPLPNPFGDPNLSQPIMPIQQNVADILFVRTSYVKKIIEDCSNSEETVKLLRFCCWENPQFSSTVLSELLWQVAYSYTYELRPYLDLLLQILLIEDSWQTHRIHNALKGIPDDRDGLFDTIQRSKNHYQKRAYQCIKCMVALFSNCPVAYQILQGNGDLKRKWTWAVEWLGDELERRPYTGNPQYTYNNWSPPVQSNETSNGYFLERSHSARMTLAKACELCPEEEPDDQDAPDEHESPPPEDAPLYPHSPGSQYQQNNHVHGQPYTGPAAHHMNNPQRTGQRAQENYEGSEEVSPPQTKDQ
Outline: as §1

UniProt O00487 = target: UniProt O00487
Chain of UniProt O00487 (O00487 whole entry): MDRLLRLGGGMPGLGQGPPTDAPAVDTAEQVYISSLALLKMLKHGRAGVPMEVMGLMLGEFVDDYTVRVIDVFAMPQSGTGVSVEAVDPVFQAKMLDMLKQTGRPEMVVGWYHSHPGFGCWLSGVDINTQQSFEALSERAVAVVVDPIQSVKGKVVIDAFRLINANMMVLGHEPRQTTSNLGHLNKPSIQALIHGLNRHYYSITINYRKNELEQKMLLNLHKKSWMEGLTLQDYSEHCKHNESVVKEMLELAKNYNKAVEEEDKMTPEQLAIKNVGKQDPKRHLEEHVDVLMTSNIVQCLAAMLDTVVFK
Outline: as §1

Measured: log2 ratio of Biotin-Ahx-Ub-VS probe labelling

Cl.O=C(CCl)N1CCn2cncc2C1
inactive: USP42 0.404 | USP46 -0.137 | USP47 0.174 | USP48 -0.0876 | USP5 -0.362 | USP54 0.158 | USP7 -0.527 | USP8 -0.217 | USP9X -0.0687 | UniProt O00487 -0.0669

O=C(CCl)N1CC2(CCOCC2)C1
inactive: USP42 -0.145 | USP46 0.00462 | USP47 0.0373 | USP48 -0.152 | USP5 0.362 | USP54 0.355 | USP7 -0.055 | USP8 0.147 | USP9X -0.238 | UniProt O00487 -0.0916

Cc1nc(-c2cccc(NC(=O)CCl)c2)cs1
inactive: USP42 0.339 | USP46 -0.382 | USP47 -0.123 | USP48 -0.43 | USP5 -0.284 | USP54 0.0451 | USP7 -0.163 | USP8 -0.282 | USP9X -0.362 | UniProt O00487 -0.0542

Cc1cnc2[nH]cc(CCNC(=O)CCl)c2c1
inactive: USP42 0.34 | USP46 -0.0833 | USP47 -0.00951 | USP48 0.00232 | USP5 -0.115 | USP54 0.181 | USP7 -0.0122 | USP8 -0.428 | USP9X -0.0941 | UniProt O00487 0.0974
